# Test results taken from PubChem BioAssay (NCATS).
# Values joined by “and” are separate entries in the source; they are usually repeats but may differ in a detail not shown here. Equal values may be shown once. Records with an inconclusive call do not appear. Where a structure was tested more than once in an assay, its records may differ in their call. Active and inactive are the calls of the source. Unless noted, calls follow the shape of the dose curve; as a rule, active = well fitted curve in the direction sought with a large enough effect; inconclusive = small, poorly fitted or top-dose-only effect, or another doubt; inactive = no such curve, though single readings can be large; an effect the other way counts as inactive or inconclusive.
# What was measured:
# [1] = biological target: Cytochrome P450 3A4 (Homo sapiens) (UniProt P08684); experiment: qHTS Assay for Activators of Cytochrome P450 3A4 (AID 885); also: nearly all actives have a fitted effect of over 65% in size
# Method in brief: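 Using 20nM recombinant human CYP3A4 in potassium phosphate (200mM), substrate Luciferin-PPXE at 25uM, luminescent luciferin detection followed a 60-min RT NADPH reaction; data scaled to 57 uM ketoconazole.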
# [2] = Primary qHTS for small molecule stabilizers of the endoplasmic reticulum resident proteome: Secreted ER Calcium Modulated Protein (SERCaMP) assay (AID 1508630); also: % is scaled to controls: 0 for no effect and ±100 for the full control effect
# Method in brief: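 The SH-SY5Y reporter protocol was run at 3 concentrations up to 38.3 uM (primary) or 11 concentrations (follow-up): 16 h compound, 100 nM thapsigargin for 4 h, then extracellular luciferase luminescence.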
# [3] = AP1 Signaling Pathway (AID 357; active = well fitted curve in either direction with a large enough effect, not every such curve was filed as active;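 also: ME-180 reporter cells stimulated with EGF at its EC50 level; % is scaled to controls: 0 for no effect and ±100 for the full control effect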); conditions: ME-180 AP-1-bla reporter, EGF-induced, beta-lactamase ratio, 5 h; at 7.69 µM (top of the series) unless noted
# Method in brief: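 Read-out was the 460nm/530nm emission ratio (excitation 405nm) after CCF4 loading for 2.5 hours at room temperature. Cells carried an AP-1-driven beta-lactamase reporter, were stimulated with EC50 EGF plus compound for 5 hours, and AC50 values came from titrations.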
# [4] = biological target: Cytochrome P450 1A2 (Homo sapiens) (UniProt P05177); experiment: p450-cyp1a2 (AID 410; calls by dose curve; also: potency is read from the fitted curve at half-maximal effect;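 as to activity change, negative = inhibition: -100% = full effect of reference inhibitor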)
# Method in brief: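 O-Demethylation of luciferin 6' methyl ether by human CYP1A2 is monitored as luciferase luminescence. Substrate sits at Km (100uM); enzyme is 20nM. Values are scaled to 57 uM furafylline as maximal inhibition.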
# [5] = NFAT Signaling Pathway (AID 444; active = well fitted curve in either direction with a large enough effect, not every such curve was filed as active;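 also: carbachol stimulus at about its EC50 of 1 µM final; % is scaled to controls: 0 for no effect and ±100 for the full control effect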); conditions: Jurkat NFAT-bla M1, carbachol, beta-lactamase ratio, 5 h; at 7.69 µM (top of the series) unless noted
# Method in brief: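 Read-out: CCF4 FRET ratio (460 nm/530 nm) after 1 h RT dye loading, used for %activity and AC50 from titration series. Cells: Jurkat NFAT-β-lactamase/M1 line, treated with compound plus 1 uM carbachol for 5 h, 37 °C.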
# [6] = Stat Signaling Pathway (AID 446; active = well fitted curve in either direction with a large enough effect, not every such curve was filed as active;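 also: ME-180 cervical cancer cells given 40 pM IL-6 alongside compound; SIE-controlled beta-lactamase reporter measured as 460/530 nm FRET emission ratio; % is scaled to controls: 0 for no effect and ±100 for the full control effect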); conditions: ME-180 (cervical carcinoma) SIE beta-lactamase reporter, IL-6 stimulated, 5 h; at 7.69 µM (top of the series) unless noted
# Method in brief: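 Overnight-plated ME-180 cells bearing a STAT Inducible Element beta-lactamase reporter; 5 h co-exposure to compound and 40 pM IL-6; values normalized to 300 pM IL-6 and 125 nM JAK inhibitor controls.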
# [7] = biological target: Glucocorticoid receptor (Homo sapiens) (UniProt P04150); experiment: GR-GFP Redistribution (AID 450;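 active = compounds whose dose series gives a full or clear partial fitted curve of increased nuclear translocation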; also: potency is read from the fitted curve at half-maximal effect); conditions: U2OS GR-GFP nuclear translocation, laser cytometry, 2 h
# [8] = biological target: Glucocorticoid receptor (Homo sapiens) (UniProt P04150); experiment: GR-EFC Redistribution (AID 451; calls by dose curve; also: potency is read from the fitted curve at half-maximal effect); conditions: CHO-K1 GR-EFC translocation, beta-gal luminescence, 2 h
# Method in brief: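 Translocation of GR-ED fusion to nuclear EA restores b-gal, read by luminescence after 1 h room-temperature detection. Engineered CHO-K1 biosensor cells, 1,000/well, exposed 2 h at 37 C to titrations up to 46 uM final.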
# [9] = biological target: Mitogen-activated protein kinase 10 (Mus musculus) (UniProt Q61831); experiment: JNK3 AlphaScreen Assay (AID 530; active = well fitted curve in either direction with a large enough effect, not every such curve was filed as active)
# Method in brief: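 qHTS titrations with 15 min compound pre-incubation before adding ATP (10 uM final). Read-out: AlphaScreen of Ser73-phosphorylated biotin-GST-cJun using HepG2 lysate JNK3 activated by IL-1β and TNFα.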
# [10] = biological target: 3',5'-cyclic-AMP phosphodiesterase 4B (Homo sapiens) (UniProt Q07343); experiment: qHTS Assay for Inhibitors of PDE-IV (AID 607; active = well fitted activation curve with a large enough effect in the main read-out, with a control signal flat, not every such curve was filed as active; also: % of control where 0% means no effect)
# Method in brief: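 Live HEK293 cells with a modified cyclic nucleotide-gated (CNG) channel report intracellular cAMP via membrane-potential dye fluorescence (ex 535/em 590 nm). Endogenous PDE-IV was targeted. Compounds were tested at up to 22.9 uM final; RO 20-1724 100 uM served as control.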
# [11] = biological target: Cytochrome P450 2C9 (Homo sapiens) (UniProt P11712); experiment: qHTS Assay for Inhibitors and Substrates of Cytochrome P450 2C9 (AID 883); also: % is scaled to controls: 0 for no effect and ±100 for the full control effect; nearly all actives have a fitted effect of over 60% in size
# Method in brief: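 Luminescent read-out of deoxyluciferin hydroxylation, normalized to 57uM sulphaphenazole (AC100). Reaction: 10nM enzyme, 100uM Luciferin-H (equal to KM), 25mM KPO4, 10 min compound preincubation, then 60 min with NADPH regeneration, both at 37C.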
# [12] = biological target: Cytochrome P450 2D6 (Homo sapiens) (UniProt P10635); experiment: qHTS Assay for Inhibitors and Substrates of Cytochrome P450 2D6 (AID 891); also: potency is read from the fitted curve at half-maximal effect; nearly all actives have a fitted effect of over 60% in size
# Method in brief: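 Luminescent read-out of luciferin formed by 5 nM human CYP2D6 demethylating 30 uM Luciferin-ME EGE (Km level) over 60 min at room temperature after NADPH regeneration addition. Data normalized to full inhibition by 1.43 uM quinidine.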
# [13] = biological target: Cytochrome P450 2C19 (Homo sapiens) (UniProt P33261); experiment: qHTS Assay for Inhibitors and Substrates of Cytochrome P450 2C19 (AID 899); also: nearly all actives have a fitted effect of over 60% in size; also: potency is read from the fitted curve at half-maximal effect
# Method in brief: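 Luminescence readout of luciferin formed from 10uM Luciferin-H EGE (KM level) by 5 nM CYP2C19 in 50mM KPO4. 60 min NADPH-driven reaction at 37C after 10 min compound preincubation; data scaled to 57uM ketoconazole inhibition.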
# [14] = qHTS Assay for Lipid Storage Modulators (AID 1519; calls by dose curve); conditions: Drosophila S3 cells, BODIPY lipid droplet/cell ratio, laser cytometry, cells loaded with oleic acid
# Method in brief: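 Cells seeded at 5,000 per well were treated with compounds over a concentration series and loaded with oleic acid (400 uM, as added). Lipid droplet fluorescence (488 nm excitation, 500-530 nm channel) was read by laser-scanning cytometry and normalized to 20 uM Triacsin C.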
# [15] = biological target: Ubiquitin carboxyl-terminal hydrolase 1 (Homo sapiens) (UniProt O94782); experiment: Inhibitors of USP1/UAF1: Pilot qHTS (AID 504865);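 also: rhodamine fluorescence freed from ubiquitin-rhodamine substrate followed over time; top concentration of the series differs between compounds; % is scaled to controls: 0 for no effect and ±100 for the full control effect; nearly all actives have a fitted effect of over 35% in size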
# Method in brief: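 1nM USP1/UAF1 + cpd, 15 min RT; start w/ Ub-Rho 150nM final; kinetic FL 480/540 nm, 6 reads q60 s. Buffer 50mM HEPES pH 7.8, 0.5mM EDTA, 1mM TCEP, 0.01% Tween-20, 0.1 mg/ml BSA.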
# [16] = biological target: DNA dC->dU-editing enzyme APOBEC-3G (Homo sapiens) (UniProt Q9HC16); experiment: qHTS for inhibitors of Vif-A3G interactions: Validation (AID 588379); also: 0% is about no effect
# Method in brief: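 Yellow fluorescence (Ex 488, Em 500-530) of Vif-coexpressing HeLa A3G-eYFP cells, scanned by Acumen cytometer, reports blocked A3G degradation. Cells plated at 700/well overnight at 37 deg C before compound addition, then a further overnight compound incubation at 37 deg C.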
# [17] = biological target: Lysosomal acid glucosylceramidase (Homo sapiens) (UniProt P04062); experiment: Glucocerebrosidase-p2 (AID 348; in the data active = potency below about 10 µM; also: potency is read from the fitted curve at half-maximal effect); conditions: purified GBA, blue fluorogenic substrate, 40 min
# Method in brief: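 Normal human glucocerebrosidase (0.2 nM) with blue fluorogenic substrate (80 uM final) in citrate/phosphate pH 5.9 with 10mM sodium taurocholate, 0.01% tween-20; 40 min RT, NaOH/glycine stop; fluorescence Ex 365/Em 440; AC50 from a titration from 0.6 nM upwards.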
# [18] = biological target: Cytochrome P450 3A4 (Homo sapiens) (UniProt P08684); experiment: qHTS Assay for Inhibitors and Substrates of Cytochrome P450 3A4 (AID 884); also: potency is read from the fitted curve at half-maximal effect; nearly all actives have a fitted effect of over 50% in size
# Method in brief: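 Luminescent readout of luciferin produced by CYP3A4 (20 nM) dealkylation of Luciferin-PPXE, 25 uM (its KM). NADPH-driven reaction ran 60 min at RT after 10 min compound preincubation; data scaled to 57 uM ketoconazole as 100% inhibition.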
# [19] = Confirmation and Secondary Assay for Modulators of Hemoglobin Beta Chain Splicing at IVS2 654 locus (AID 910);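 also: HeLa cells stably carrying EGFP split by mutant beta-globin IVS2-654 intron; % of control where 0% means no effect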
# Method in brief: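 Readout: per-well total peak green fluorescence (488 nm ex, 500–520 nm em) from objects 5–250 µm, reflecting correct splicing of an EGFP-654 reporter. Compounds were applied for 2 days at 37 °C to overnight-plated HeLa EGFP-654 cells; controls were DMSO and 500 nM IVS2-654 PNA.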
# [20] = Confirmation and Secondary Assay for Modulators of Hemoglobin Beta Chain Splicing at IVS2 705 locus (AID 930);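 also: HeLa cells stably expressing the EGFP-705 splicing reporter; GFP fluorescence per well restored by corrected splicing of the IVS2-705 intron in EGFP; % of control where 0% means no effect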
# Method in brief: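 HeLa cells stably carrying EGFP interrupted by mutant beta-globin intron 2 (IVS2-705) treated 2 days at 37C with compound; 500 nM antisense PNA as control. Correct splicing read as total peak GFP intensity per well by laser-scanning cytometry.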
# [21] = biological target: Rap guanine nucleotide exchange factor 3 (Homo sapiens) (UniProt O95398); experiment: Confirmatory qHTS for antagonist of cAMP-regulated guanine nucleotide exchange factor 3 (EPAC1) (AID 1645880);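 also: plate controls were DMSO only for no effect and full effect of the ATA control for full effect; nearly all actives have a fitted effect of over 55% in size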
# Method in brief: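 Released BODIPY-GDP fluoresces less than Rap1-bound BODIPY-GDP; the signal is followed at 480/540 nm at 5-min intervals over 30 min, after 5 min at room temperature. Reactions contain 100 nM EPAC1, 250 nM RAP1B-BODIPY-GDP and 50 uM GDP; results are normalized to ATA and DMSO.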
# [22] = biological target: Rap guanine nucleotide exchange factor 3 (Homo sapiens) (UniProt O95398); experiment: Confirmatory qHTS for agonist of cAMP-regulated guanine nucleotide exchange factor 3 (EPAC1) (AID 1645881);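 also: EPAC1 catalysed release of BODIPY-GDP from Rap1B seen as fluorescence loss; 100% = effect of cAMP agonist control; nearly all actives have a fitted effect of over 75% in size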
# [23] = biological target: Rap guanine nucleotide exchange factor 4 (Homo sapiens) (UniProt Q8WZA2); experiment: Confirmatory qHTS for agonist of cAMP-regulated guanine nucleotide exchange factor 4 (EPAC2) (AID 1645884);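 also: nucleotide exchange releases bodipy-GDP from Rap1 and this lowers its fluorescence; % is scaled to controls: 0 for no effect and ±100 for the full control effect; nearly all actives have a fitted effect of over 65% in size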
# [24] = biological target: Rap guanine nucleotide exchange factor 4 (Homo sapiens) (UniProt Q8WZA2); experiment: Confirmatory qHTS for antagonist of cAMP-regulated guanine nucleotide exchange factor 4 (EPAC2) (AID 1645885); also: nearly all actives have a fitted effect of over 25% in size; also: potency is read from the fitted curve at half-maximal effect
# [25] = biological target: Rap guanine nucleotide exchange factor 3 (Homo sapiens) (UniProt O95398); experiment: Counterscreen qHTS for antagonist of cAMP-regulated guanine nucleotide exchange factor 3 (EPAC1) (AID 1645888); also: % of control where 0% means no effect
# Method in brief: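 Rap1B-BODIPY-GDP 250 nM + GDP 50 uM; cpds 7-pt, final 9.74 nM–152 uM (activator mode) or from 7.32 nM upwards (inhibitor mode); RT; FI 480/540 nm at 5 and 30 min, then ± cAMP, reread.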
# [26] = measured here: cell count channel max response
# [27] = measured here: lipid channel max response
# Sequence of Cytochrome P450 3A4 (Homo sapiens) (P08684 whole entry, looked up): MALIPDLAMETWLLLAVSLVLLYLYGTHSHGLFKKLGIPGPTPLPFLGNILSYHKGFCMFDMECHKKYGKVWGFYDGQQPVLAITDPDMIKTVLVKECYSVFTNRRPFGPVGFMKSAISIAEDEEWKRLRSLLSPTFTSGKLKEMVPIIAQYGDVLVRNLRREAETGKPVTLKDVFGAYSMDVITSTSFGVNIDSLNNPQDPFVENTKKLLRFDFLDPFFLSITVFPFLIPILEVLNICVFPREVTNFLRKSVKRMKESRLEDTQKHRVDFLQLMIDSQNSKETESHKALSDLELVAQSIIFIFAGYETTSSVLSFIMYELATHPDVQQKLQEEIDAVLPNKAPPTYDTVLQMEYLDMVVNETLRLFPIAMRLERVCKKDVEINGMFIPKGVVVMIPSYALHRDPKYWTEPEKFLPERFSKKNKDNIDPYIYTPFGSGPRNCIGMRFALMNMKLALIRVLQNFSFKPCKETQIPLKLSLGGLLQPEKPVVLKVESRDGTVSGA
# Sequence of Rap guanine nucleotide exchange factor 3 (Homo sapiens) (O95398 whole entry, looked up): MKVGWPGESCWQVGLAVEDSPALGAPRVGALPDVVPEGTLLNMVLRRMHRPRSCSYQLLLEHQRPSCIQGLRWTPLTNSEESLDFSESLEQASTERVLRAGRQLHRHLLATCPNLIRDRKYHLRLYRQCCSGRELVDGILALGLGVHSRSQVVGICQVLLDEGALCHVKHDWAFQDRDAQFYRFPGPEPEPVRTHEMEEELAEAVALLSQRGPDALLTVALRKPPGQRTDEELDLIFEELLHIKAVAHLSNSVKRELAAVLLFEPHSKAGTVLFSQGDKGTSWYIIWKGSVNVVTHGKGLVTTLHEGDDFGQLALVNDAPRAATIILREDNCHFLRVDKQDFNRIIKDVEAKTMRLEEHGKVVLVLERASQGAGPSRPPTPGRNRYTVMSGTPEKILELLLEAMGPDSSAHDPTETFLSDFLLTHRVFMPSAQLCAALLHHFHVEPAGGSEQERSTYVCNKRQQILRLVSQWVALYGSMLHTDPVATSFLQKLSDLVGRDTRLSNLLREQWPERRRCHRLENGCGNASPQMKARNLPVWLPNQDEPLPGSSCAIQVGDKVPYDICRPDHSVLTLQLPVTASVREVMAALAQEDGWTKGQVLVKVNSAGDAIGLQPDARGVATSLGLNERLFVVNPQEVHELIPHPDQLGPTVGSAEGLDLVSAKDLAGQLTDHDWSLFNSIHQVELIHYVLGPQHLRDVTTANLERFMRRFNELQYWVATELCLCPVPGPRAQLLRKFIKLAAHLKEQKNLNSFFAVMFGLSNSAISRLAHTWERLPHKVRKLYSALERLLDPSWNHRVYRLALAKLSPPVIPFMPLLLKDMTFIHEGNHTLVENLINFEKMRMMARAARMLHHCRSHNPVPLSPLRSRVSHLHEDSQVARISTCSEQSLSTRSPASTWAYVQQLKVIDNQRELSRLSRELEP
# Sequence of Cytochrome P450 1A2 (Homo sapiens) (P05177 whole entry, looked up): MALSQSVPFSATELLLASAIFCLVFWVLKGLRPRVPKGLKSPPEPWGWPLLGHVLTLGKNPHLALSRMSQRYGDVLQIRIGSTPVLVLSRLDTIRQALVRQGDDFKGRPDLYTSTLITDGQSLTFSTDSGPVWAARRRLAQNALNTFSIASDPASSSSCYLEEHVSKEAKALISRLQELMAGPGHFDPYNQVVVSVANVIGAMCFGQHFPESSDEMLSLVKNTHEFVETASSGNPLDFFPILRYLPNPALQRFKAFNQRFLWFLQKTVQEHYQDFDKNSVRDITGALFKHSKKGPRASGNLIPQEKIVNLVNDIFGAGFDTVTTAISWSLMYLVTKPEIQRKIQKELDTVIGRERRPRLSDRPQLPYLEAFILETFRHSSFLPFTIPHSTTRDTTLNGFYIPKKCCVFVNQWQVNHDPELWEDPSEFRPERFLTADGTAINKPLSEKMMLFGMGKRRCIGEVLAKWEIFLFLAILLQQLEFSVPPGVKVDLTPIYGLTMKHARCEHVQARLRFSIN
# Sequence of Rap guanine nucleotide exchange factor 4 (Homo sapiens) (Q8WZA2 whole entry, looked up): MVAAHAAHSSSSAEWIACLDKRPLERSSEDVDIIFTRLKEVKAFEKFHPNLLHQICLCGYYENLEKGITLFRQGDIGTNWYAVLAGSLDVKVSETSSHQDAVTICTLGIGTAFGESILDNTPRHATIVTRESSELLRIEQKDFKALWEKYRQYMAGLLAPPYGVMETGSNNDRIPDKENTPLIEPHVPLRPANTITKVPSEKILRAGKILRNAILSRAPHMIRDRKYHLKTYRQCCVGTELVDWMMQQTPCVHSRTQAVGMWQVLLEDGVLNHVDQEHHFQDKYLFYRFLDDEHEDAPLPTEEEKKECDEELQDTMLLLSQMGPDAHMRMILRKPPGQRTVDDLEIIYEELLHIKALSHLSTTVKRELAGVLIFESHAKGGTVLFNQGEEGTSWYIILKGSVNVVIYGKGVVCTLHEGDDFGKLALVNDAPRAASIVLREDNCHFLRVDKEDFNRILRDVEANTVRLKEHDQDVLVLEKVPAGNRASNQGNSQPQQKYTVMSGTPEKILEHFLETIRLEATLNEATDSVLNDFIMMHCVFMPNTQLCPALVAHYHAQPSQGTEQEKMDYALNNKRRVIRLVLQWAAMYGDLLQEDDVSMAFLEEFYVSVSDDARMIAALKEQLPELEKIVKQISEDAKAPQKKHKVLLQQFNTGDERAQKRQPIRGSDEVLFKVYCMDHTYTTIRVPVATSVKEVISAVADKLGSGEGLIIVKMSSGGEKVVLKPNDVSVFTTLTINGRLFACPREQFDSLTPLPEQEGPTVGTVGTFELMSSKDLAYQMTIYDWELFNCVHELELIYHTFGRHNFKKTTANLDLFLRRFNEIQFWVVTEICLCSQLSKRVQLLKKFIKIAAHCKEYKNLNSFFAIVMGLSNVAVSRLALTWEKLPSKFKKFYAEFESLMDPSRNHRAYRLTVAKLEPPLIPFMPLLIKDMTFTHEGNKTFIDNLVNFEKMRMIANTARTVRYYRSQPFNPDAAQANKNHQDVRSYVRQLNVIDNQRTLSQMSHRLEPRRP
# Sequence of Glucocorticoid receptor (Homo sapiens) (P04150 whole entry, looked up, the tested form may be a part): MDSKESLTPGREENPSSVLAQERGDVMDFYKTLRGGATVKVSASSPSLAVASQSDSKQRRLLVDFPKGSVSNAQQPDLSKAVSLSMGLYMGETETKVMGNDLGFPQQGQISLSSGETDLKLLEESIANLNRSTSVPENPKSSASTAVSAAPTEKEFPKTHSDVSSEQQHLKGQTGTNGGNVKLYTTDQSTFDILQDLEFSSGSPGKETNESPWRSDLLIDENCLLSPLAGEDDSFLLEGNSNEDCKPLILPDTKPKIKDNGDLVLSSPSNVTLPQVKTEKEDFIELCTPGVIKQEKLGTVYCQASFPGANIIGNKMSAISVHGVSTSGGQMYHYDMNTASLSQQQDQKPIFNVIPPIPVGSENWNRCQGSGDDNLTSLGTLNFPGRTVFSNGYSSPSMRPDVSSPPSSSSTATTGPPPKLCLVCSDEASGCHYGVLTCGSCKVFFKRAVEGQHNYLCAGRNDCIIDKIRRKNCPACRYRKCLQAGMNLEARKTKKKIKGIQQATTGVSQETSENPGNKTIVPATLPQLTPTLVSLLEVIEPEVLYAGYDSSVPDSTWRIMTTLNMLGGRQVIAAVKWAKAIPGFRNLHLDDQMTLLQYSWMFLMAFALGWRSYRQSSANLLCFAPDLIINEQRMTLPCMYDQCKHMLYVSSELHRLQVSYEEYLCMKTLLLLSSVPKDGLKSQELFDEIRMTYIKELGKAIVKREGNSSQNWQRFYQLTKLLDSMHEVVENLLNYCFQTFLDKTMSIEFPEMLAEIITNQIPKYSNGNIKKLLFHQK
# Sequence of 3',5'-cyclic-AMP phosphodiesterase 4B (Homo sapiens) (Q07343 whole entry, looked up): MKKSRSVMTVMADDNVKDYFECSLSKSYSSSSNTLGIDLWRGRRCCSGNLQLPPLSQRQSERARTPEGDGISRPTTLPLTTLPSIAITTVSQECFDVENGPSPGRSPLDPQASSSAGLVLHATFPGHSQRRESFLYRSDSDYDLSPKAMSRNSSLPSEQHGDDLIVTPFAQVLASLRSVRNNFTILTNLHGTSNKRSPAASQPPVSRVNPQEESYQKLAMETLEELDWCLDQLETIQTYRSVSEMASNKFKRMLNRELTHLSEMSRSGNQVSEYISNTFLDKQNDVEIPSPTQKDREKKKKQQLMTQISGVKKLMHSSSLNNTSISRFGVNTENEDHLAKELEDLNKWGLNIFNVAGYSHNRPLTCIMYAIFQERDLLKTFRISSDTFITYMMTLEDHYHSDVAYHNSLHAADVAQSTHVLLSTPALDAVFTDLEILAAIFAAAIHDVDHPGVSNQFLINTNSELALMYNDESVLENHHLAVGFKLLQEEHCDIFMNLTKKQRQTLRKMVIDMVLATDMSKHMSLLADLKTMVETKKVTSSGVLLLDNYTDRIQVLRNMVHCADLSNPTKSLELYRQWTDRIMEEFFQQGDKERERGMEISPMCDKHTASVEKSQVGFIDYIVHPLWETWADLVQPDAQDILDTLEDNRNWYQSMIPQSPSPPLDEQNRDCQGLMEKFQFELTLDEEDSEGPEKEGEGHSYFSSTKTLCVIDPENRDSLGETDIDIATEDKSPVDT
# Sequence of Cytochrome P450 2C19 (Homo sapiens) (P33261 whole entry, looked up): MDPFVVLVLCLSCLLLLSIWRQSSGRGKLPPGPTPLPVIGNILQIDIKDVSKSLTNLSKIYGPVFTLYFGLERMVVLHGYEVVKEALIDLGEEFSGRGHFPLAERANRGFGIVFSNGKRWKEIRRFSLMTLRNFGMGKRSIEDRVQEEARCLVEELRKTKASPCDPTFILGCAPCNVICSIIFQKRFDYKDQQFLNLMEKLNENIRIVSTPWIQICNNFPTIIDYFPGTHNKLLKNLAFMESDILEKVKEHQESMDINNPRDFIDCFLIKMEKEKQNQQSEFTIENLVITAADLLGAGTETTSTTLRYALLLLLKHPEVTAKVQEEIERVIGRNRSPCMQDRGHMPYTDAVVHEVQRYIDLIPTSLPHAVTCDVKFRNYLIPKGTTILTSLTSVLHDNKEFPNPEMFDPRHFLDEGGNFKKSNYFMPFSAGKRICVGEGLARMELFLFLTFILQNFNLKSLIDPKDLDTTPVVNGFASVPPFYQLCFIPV
compound,measurement,setting,value
CC(C)(C)c1cc(C(=O)/C=C/c2ccc(C(=O)O)cc2)cc(C(C)(C)C)c1,Potency,[1],inactive
same,outcome,[2],inactive
CC[C@@]12CCCN3CCc4c(n(c5ccccc45)[C@](O)(C(=O)OC)C1)[C@H]32,"activity change, negative = inhibition",[3],13.8% [at 17.2 µM] (inactive)
same,Potency,[4],inactive
same,"activity change, negative = inhibition",[5],-8.76% [at 17.2 µM] (inactive) and -13.1% [at 17.2 µM] (inactive)
same,"activity, negative = inhibition",[6],4.76% [at 17.2 µM] (inactive) and 8.92% [at 17.2 µM] (inactive)
same,Potency,[7],> 20.6 µM (inactive) and > 46 µM (inactive)
same,Potency,[8],> 20.6 µM (inactive) and > 46 µM (inactive)
same,Potency,[9],inactive
same,Potency,[10],inactive
same,Potency,[11],inactive
same,Potency,[1],inactive
same,Potency,[12],251 nM (active)
same,Potency,[13],inactive
same,"activity change, negative = inhibition",[14]; at 25.7 µM (top of the series),-1.27% (inactive) and -2.91% (inactive)
same,"activity change, negative = inhibition",[14]; at 57.5 µM (top of the series),0.0973% (inactive)
same,max response,[14]; [26],5.49% and 0.925% and 3.19%
same,max response,[14]; [27],4.14% and 0.607% and 6.95%
same,Potency,[15],inactive
same,outcome,[16],inactive
CN(Cc1ccco1)c1ncnc2ccc(-c3ccc4c(c3)OCO4)cc12,Potency,[17],> 11400 nM (inactive)
same,Potency,[4],501 nM (active)
same,"activity, negative = inhibition",[6],-7.17% (inactive)
same,Potency,[7],> 46 µM (inactive)
same,Potency,[8],> 46 µM (inactive)
same,Potency,[9],inactive
same,Potency,[18],2510 nM (active)
same,Potency,[1],inactive
same,Potency,[12],1580 nM (active)
same,Potency,[13],631 nM (active)
same,Potency,[19],inactive
same,outcome,[20],inactive
same,"activity change, negative = inhibition",[14]; at 57.5 µM (top of the series),2.26% (inactive)
same,max response,[14]; [26],-9.61%
same,max response,[14]; [27],-5.56%
same,Potency,[21],inactive
same,Potency,[22],inactive
same,Potency,[23],inactive
same,Potency,[24],13.9 µM (active) and inactive
same,outcome,[25],inactive
